Source: PubChem BioAssay (National Center for Advancing Translational Sciences (NCATS))
D3 ag: agonists of human D3 dopamine receptor; max activation, %; D3R DiscoveRx beta-arrestin cells, luminescence, 90 min; AID 652048; 0.58% of 410,000 active; P35462; in the data active = max activation above about 30%
Target sequence (P35462 whole entry, looked up): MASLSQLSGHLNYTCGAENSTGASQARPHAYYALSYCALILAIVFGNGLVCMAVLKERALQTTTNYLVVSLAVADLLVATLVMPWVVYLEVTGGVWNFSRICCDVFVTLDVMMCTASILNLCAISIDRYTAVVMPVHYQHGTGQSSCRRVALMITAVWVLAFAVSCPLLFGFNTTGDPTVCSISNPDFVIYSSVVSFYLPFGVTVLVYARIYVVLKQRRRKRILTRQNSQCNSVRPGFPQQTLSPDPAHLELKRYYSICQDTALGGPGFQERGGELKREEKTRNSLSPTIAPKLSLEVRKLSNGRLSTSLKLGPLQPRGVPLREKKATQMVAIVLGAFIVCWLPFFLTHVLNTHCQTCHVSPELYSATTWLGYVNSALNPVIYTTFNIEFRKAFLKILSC
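Agonist-mode cell screen: cells plated at 1500/well and incubated overnight at 37 °C, then exposed to library compounds for 90 min at 37 °C. Detection reagent was added for 30–60 min at room temperature, and luminescence was read.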
ATXN2 expr inh: inhibitors of ATXN2 expression. 0.72% of 360,000 active. Potency, µM (doses to about 57 µM), usual class: inhibitors. HEK-293 ATXN2-luciferase reporter, luminescence, 24 h; note: nearly all actives have a fitted effect of over 55% in size
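qHTS (up to 57 uM final) was run with 24 h compound exposure of reporter cells at 37 °C. Each well was multiplexed: SteadyGlo luminescence measured ATXN2-luciferase expression after a fluorogenic Gly-Phe-AFC viability readout (25 uM final).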
DRD3 antagonist: blocks the human D3 dopamine receptor | P35462 | D3R cells, DiscoveRx beta-arrestin luminescence, antagonist mode; hits give low values | max response, negative = inhibition, % | 2.5% of 360,000 active; in the data active = max response below about -50%; inconclusive = no clear call, values can overlap the other calls
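Cells plated overnight at 1500 cells/well, then exposed to library compounds with dopamine controls for 90 minutes at 37 degrees C. DiscoveRx reagent added for 30–60 minutes at room temperature; luminescence read, quantitative HTS format.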
S2 tox: viability counter-screen for ATXN expression inhibitors; S2 cells (HEK-293 line with an ATXN2-luciferase reporter) viability, CellTiter-Fluor protease fluorescence, 24 h; Potency, µM (highest dose often 56.7 µM), hits mostly cytotoxic; 0.49% of 400,000 active; AID 651635; note: nearly all actives have a fitted effect of over 40% in size
HepG2 tox-1: counter-screen for TGF-b inhibitors: cytotoxicity in HepG2 cells; Potency, µM (series often up to 46.1 µM), usual class: cytotoxic; 0.76% of 410,000 active; AID 588856; HepG2 CAGA-GFP viability, ATP luminescence, 18 h
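HepG2 CAGA-GFP cells (1000/well, DMEM with 1% FBS) received compound, then TGF-beta at 500 pg/mL final, and were incubated 18 hours at 37 degrees C. Viability was read by CellTiter-Glo luminescence. Media-only wells were set as complete cell-killing and DMSO as no toxicity.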
TGFb inhibitor: blocks TGF-b signaling; HepG2 CAGA-GFP TGF-b/SMAD3 reporter, GFP fluorescence, 18 h; TGF-beta stimulated, 500 pg/mL final; Potency, µM (highest dose often 46.1 µM), hits mostly inhibitors; 1.2% of 410,000 active; AID 588855; note: nearly all actives have a fitted effect of over 65% in size
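Per well, imaged GFP fluorescence of HEPG2 CAGA-GFP cells gives the signal; cells get compound, then TGF-beta (500 pg/mL final), 18 h at 37 degrees C; %Activity versus -TGF-beta and +DMSO controls.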
TGFb CAGA inh: TGF-b pathway inhibition, cherry-pick retest | 63% of 1,600 active | AID 720534 | HepG2 CAGA-GFP TGF-b reporter, GFP fluorescence, 18 h; cells stimulated with TGF-beta, 500 pg/mL | shares compounds with TGFb inhibitor | Potency, µM (series often up to 46.1 µM), usual class: inhibitors; note: nearly all actives have a fitted effect of over 65% in size
HepG2 tox-2: counter-screen for TGF-b inhibitors: cytotoxicity in HepG2 cells; shares compounds with TGFb inhibitor; HepG2 CAGA-GFP viability, ATP luminescence, 18 h; cells stimulated with TGF-beta, 500 pg/mL; Potency, µM (doses to about 46.1 µM), usual class: inhibitors; 27% of 1,600 active; note: nearly all actives have a fitted effect of over 70% in size
CCL64 TGFb inh: blocks TGF-b signaling in CCL64 reporter cells. AID 720536. shares compounds with TGFb inhibitor. Potency, µM (top dose mostly 46.1 µM), hits mostly inhibitors. 41% of 1,600 active. CCL64 CAGA-GFP reporter, TGF-b stimulated, GFP fluorescence, 18 h; note: nearly all actives have a fitted effect of over 65% in size
COP TGFb inh: blocks TGF-b signaling in HepG2 COP reporter; shares compounds with TGFb inhibitor; HepG2 COP-GFP TGF-b reporter, GFP fluorescence, 18 h; cells stimulated by added recombinant TGF-beta; Potency, µM (series often up to 46.1 µM), most hits filed as inhibitors; 3% of 1,600 active; AID 720537; note: nearly all actives have a fitted effect of over 70% in size
Numbers stand for hits; n = inactive; u = inconclusive; x = no result given. In the library only some 4.7% were active in any assay of this set; here they are far more common. Unless noted, calls come from the whole dose curve; as a rule, active = well fitted curve in the direction sought with a large enough effect; inconclusive = small, poorly fitted or top-dose-only effect, or another doubt; inactive = no such curve, though single readings can be large; an effect the other way counts as inactive or inconclusive.

SMILES	D3 ag	ATXN2 expr inh	DRD3 antagonist	S2 tox	HepG2 tox-1	TGFb inhibitor	TGFb CAGA inh	HepG2 tox-2	CCL64 TGFb inh	COP TGFb inh
O=C(C[C@H]1C/C=C\CC[C@H](Cc2ccc(F)cc2)C(=O)O[C@H](c2ccccc2)CNC1=O)N[C@H](CO)Cc1ccccc1	n	u	n	n	n	u	x	x	x	x
O=C(NCC(c1ccc2c(c1)OCO2)N1CCOCC1)C(=O)Nc1ccccc1 (centres undefined)	n	n	x	n	n	n	x	x	x	x
O=C(NCc1ccccc1)C1=C[C@H](c2ccc(C(F)(F)F)cc2)C[C@H](OCc2ccc(CO)cc2)O1	n	n	n	u	n	u	u	n	u	n
Cc1ccccc1OCC(O)CNC1CCC(NCC(O)COc2ccccc2C)CC1 (centres undefined)	n	u	n	u	1.8µM	5.6µM	4.6µM	5.2µM	u	u
COc1ccccc1C1CN(Cc2cn(C)nc2C)Cc2ccccc2O1 (centres undefined)	x	x	x	n	x	x	x	x	x	x
O=C(C[C@H]1C/C=C\CC[C@H](Cc2ccc(F)cc2)C(=O)O[C@@H](c2ccccc2)CNC1=O)N[C@@H](CO)Cc1ccccc1	n	u	n	u	n	7.1µM	u	u	13µM	n
O=C(NCCc1ccccc1)c1ccc(Nc2nc3ccccc3n3nnnc23)cc1	n	n	x	n	n	n	x	x	x	x
CCCN(CCC)S(=O)(=O)c1ccc(C(=O)Nc2nnc(-c3cc(OC)cc(OC)c3)o2)cc1	n	u	n	n	n	n	x	x	x	x
CCc1ccc2nc(N3CCN(C(=O)C4CC4)CC3)sc2c1	n	x	x	x	n	n	x	x	x	x
COc1ccccc1CNC(=O)CCC(=O)N1CCOc2ccc(Cl)cc21	n	n	n	n	n	n	x	x	x	x
CC(=O)N(Cc1ccc(F)cc1)C1=C(NCc2ccccc2)C(=O)c2ccccc2C1=O	n	11µM	n	22µM	3.2µM	6.3µM	7.3µM	3.7µM	3.7µM	u
CCN1CCN(CCC(=O)Nc2ccccc2OC)CC1	n	n	u	n	n	n	x	x	x	x
COc1cc(/C=N/n2cc(-c3ccccc3)[nH]c2=S)cc(OC)c1O	n	x	n	n	n	16µM	15µM	n	n	n
COc1ccc(/C=C/C(=O)c2cc(F)ccc2OC(=O)c2ccccc2)cc1OC	n	n	n	u	n	8.91µM	u	n	u	n
Cc1ccc(S(=O)(=O)CCC(=O)OCC(=O)c2cc(C)ccc2C)cc1	n	n	n	n	n	n	x	x	x	x
O=S(=O)(c1cccc(NC(=S)N2CCN(c3ccccc3F)CC2)c1)C(F)F	n	x	n	n	n	7.1µM	7.3µM	n	n	n
O=C(Nc1ccc(S(=O)(=O)N2CCOCC2)cc1)c1ccc([N+](=O)[O-])s1	n	n	n	n	n	4.5µM	1.6µM	5.2µM	n	n
O=C(Nc1ccccc1)Nc1ncc([N+](=O)[O-])s1	n	u	u	22µM	n	3.2µM	13µM	u	18µM	n
O=C(Cn1c(=O)n(Cc2ccc(C(=O)NCc3ccccc3Cl)cc2)c(=O)c2ccccc21)Nc1ccc(F)cc1	n	n	x	n	n	n	x	x	x	x
Clc1cccc(-n2nnnc2NCc2ccccc2Oc2ccccn2)c1Cl	x	n	x	x	x	x	x	x	x	x
Cc1cc(=O)n2[nH]c(-c3ccco3)nc2n1	n	n	n	n	n	n	x	x	x	x
CCc1ccc(NC(=O)COC(=O)c2ccccc2OCC(=O)N(C)C)cc1	x	x	x	x	n	n	x	x	x	x
Cc1cccc(C)c1N(CC(O)Cn1c2ccccc2c2ccccc21)S(C)(=O)=O (centres undefined)	n	u	n	u	n	10µM	23.1µM	u	23.1µM	n
Cc1ccc(NC(=O)CSc2ncc(-c3ccccc3)n2C(=O)c2ccccc2)cc1	n	n	n	n	n	n	x	x	x	x
O=C(Nc1ccc(S(=O)(=O)N2CCOCC2)cc1)c1ccc([N+](=O)[O-])o1	n	u	u	u	n	6.3µM	3.3µM	13µM	12µM	u
SMILES	D3 ag	ATXN2 expr inh	DRD3 antagonist	S2 tox	HepG2 tox-1	TGFb inhibitor	TGFb CAGA inh	HepG2 tox-2	CCL64 TGFb inh	COP TGFb inh
CN(C)c1ccc(/C=C/c2nc3ccccc3s2)c(Cl)c1	x	x	x	x	n	n	x	x	x	x
O=C(Nc1ccc(N2CCOCC2)cc1)c1ccc([N+](=O)[O-])o1	n	n	u	u	n	5.6µM	12µM	23µM	u	n
O=[N+]([O-])c1ccc(N/N=C/c2cccnc2)cc1	n	n	n	n	n	10µM	10µM	u	n	n
O=C(CCN1C(=O)C2C3C=CC(C3)C2C1=O)N1CCN(c2ccccc2F)CC1 (centres undefined)	n	n	n	n	n	n	x	x	x	x
ON=C1c2ccccc2-c2ccc(F)cc21	n	n	n	n	n	1.6µM	9.2µM	u	n	n
O=C(Nc1ccccc1Cc1ccccc1)c1ccccc1NS(=O)(=O)c1ccc(Cl)s1	n	u	n	n	n	4.5µM	5.8µM	10µM	9.2µM	n
O=C1NC[C@H](c2ccccc2)OC(=O)[C@@H](Cc2ccc(F)cc2)CC/C=C/C[C@H]1CC(=O)N(CCO)Cc1ccccc1	n	14µM	n	11µM	x	11µM	21µM	x	u	n
Cc1cc2oc(C(=O)Nc3c(C)n(C)n(-c4ccccc4)c3=O)cc(=O)c2cc1C	n	n	x	n	n	n	x	x	x	x
O=[N+]([O-])c1ccc(Nc2nc(NCCN3CCOCC3)nc(Nc3ccc(Cl)cc3)n2)cc1	x	x	x	x	n	u	x	x	x	x
O=C1N[C@@H](Cc2c[nH]c3ccccc23)COC(=O)[C@@H](Cc2ccc(F)cc2)CC/C=C/C[C@@H]1CC(=O)N(CCO)Cc1ccccc1	n	u	n	u	n	8.9µM	5.8µM	n	u	n
